Screens: PubChem, National Center for Advancing Translational Sciences (NCATS)
RXFP1 antag – RXFP1 (human) relaxin receptor antagonism; Q9HBX9; HEK293-RXFP1, relaxin-stimulated cAMP HTRF, 30 min; hits give low values; activity change, negative = inhibition, % at 57.5 µM; hit rate 0.59% among 350,000; AID 1259400;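 active means activity change of -60% or lower, but not beyond a set lower limit; inconclusive means change between -60% and -40%, or beyond the set limit; inactive means change above -40%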; further: on the % scale 0 is the no-effect control and ±100 the full control effect
Target sequence (Q9HBX9 whole entry, looked up): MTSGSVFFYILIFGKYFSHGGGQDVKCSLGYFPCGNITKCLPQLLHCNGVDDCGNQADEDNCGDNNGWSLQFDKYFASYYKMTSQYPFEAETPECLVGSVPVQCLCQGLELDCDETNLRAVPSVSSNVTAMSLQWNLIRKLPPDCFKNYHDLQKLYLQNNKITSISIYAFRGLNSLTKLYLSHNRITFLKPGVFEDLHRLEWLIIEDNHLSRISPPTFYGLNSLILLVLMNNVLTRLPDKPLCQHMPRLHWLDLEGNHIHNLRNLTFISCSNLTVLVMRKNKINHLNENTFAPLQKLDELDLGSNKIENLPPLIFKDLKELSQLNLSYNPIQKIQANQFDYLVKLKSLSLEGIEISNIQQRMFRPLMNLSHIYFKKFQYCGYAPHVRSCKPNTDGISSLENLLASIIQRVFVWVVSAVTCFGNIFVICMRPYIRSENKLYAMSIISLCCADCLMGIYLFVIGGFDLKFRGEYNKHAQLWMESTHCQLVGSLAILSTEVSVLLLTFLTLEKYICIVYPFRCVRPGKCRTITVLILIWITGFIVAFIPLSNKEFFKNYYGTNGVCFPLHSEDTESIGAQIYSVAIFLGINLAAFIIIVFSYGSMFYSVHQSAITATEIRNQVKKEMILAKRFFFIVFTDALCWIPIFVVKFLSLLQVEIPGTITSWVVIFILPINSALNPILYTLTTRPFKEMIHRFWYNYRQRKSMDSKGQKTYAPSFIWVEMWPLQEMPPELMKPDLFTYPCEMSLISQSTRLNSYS
gsp antag – antagonists of gsp mutant (McCune-Albright syndrome). gsp-mutant cells, cAMP HTRF, 30 min. hit rate 0.4% among 340,000. AID 624288. Potency, µM (series often up to 76.9 µM), for the others: at the top dose activity change, negative = inhibition, hits mostly inhibitors; calls by dose curve; cell line not stated here;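 further: intracellular cAMP measured with PDE inhibitor Ro 20-1724 present during compound exposure; potency means the concentration at half of the fitted maximal effect; on the % scale 0 is the no-effect control and ±100 the full control effect; nearly all actives have a fitted effect of over 65% in size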
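Cells, 2000/well, grown 16–24 h in DMEM 10% FBS with 0.5 mg/ml G418, then compounds plus […] (300 uM addition stock), 30 min at 37C. cAMP read by HTRF (cAMP-d2 and anti-cAMP antibody-K in lysis buffer) after 30 min RT.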
RXFP1 agonist – activates the human relaxin receptor RXFP1; Potency, µM (titrated, usually from 57.5 µM), for inactives: top-dose activation, most hits filed as activators; HEK293T-RXFP1 cAMP TR-FRET, 30 min; response scale: percent of porcine relaxin response, buffer zero; Q9HBX9; AID 2676; hit rate 0.3% among 370,000; active means well fitted activation curve with a large enough effect; inconclusive means small, poorly fitted or top-dose-only effect; further: potency means the concentration at half of the fitted maximal effect; on the % scale 0 is the no-effect control and ±100 the full control effect; nearly all actives have a fitted effect of over 60% in size
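Agonist response is measured as cAMP accumulation in an RXFP1-transfected HEK293T line under PDE4 inhibition. Values are scaled between buffer-only and 29 nM porcine relaxin, and EC50s come from standard Hill equation fits.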
gsp agonist – gsp mutant agonism | gsp mutant cells, cAMP HTRF, 30 min | Potency, µM (highest dose often 76.9 µM), for inactives: at the highest dose activation (cAMP increase), usual class: activators | hit rate 0.13% among 340,000 | AID 624287; active means well fitted activation curve with a large enough effect; inconclusive means small, poorly fitted or top-dose-only effect, or another doubt; inactive means no such curve, though single readings can be large or run the other way; cell line not stated here;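 further: phosphodiesterase inhibitor Ro 20-1724 added with compounds to block cAMP breakdown; potency means the concentration at half of the fitted maximal effect; nearly all actives have a fitted effect of over 60% in size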
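Cells in DMEM/10% FBS with G418 were pretreated with compounds in DMSO plus […] (300 uM stock) for 30 min at 37C. cAMP was measured by HTRF (cAMP-d2 plus anti-cAMP antibody-K) after 30 min at room temperature.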
* hit, by the source's call; ? = inconclusive; . = no result given; + = active, no number; [ ] = another dose, or the depositor's remark. Compounds with a hit are over-represented: about 0.9% of the library has one in this group of screens.

SMILES	RXFP1 antag	gsp antag	RXFP1 agonist	gsp agonist
COc1cc(C2C(C(C)=O)=C(O)C(=O)N2CCN2CCOCC2)ccc1O (stereo unspecified)	1.5	3.7%	1.0%	?
Cc1cc(C)c(Cn2c3ccccc3c3cnn(CC(=O)N4CCCCC4)c(=O)c32)c(C)c1	-2.6	.	-0.2%	.
S=c1nc(NCc2ccc3c(c2)OCO3)c2ccccc2[nH]1	-6.3	?	1.2%	-61.0%
CCOc1ccc(-c2csc(NC(=O)CSC3=NC(=O)CN3C(C)=O)n2)c2ccccc12	-21.5	3.7%	-2.5%	-11.0%[15.4 µM]
O=C(C1=C(O)C(=O)N(CCN2CCOCC2)C1c1ccc(Cl)cc1)c1cc2ccccc2o1 (stereo unspecified)	10.3	5.2%	?	?
CCc1ccccc1N(C(=O)c1snc(C(N)=O)c1N)C(C(=O)NCC1CCCO1)c1ccc(C)o1 (stereo unspecified)	-119.1*	-6.1%	0.6%	-0.8%[15.4 µM]
Nc1ccc(N=Nc2ccccc2O)c(N)c1	3.4	-3.6%	.	-3.8%[15.4 µM]
COc1cc(-c2n[nH]c(=S)n2-c2ccc(C)cc2)cc(OC)c1OC	-13.5	-8.0%	-1.1%	14.1µM*
COc1cccc2c3c(c(=O)[nH]c12)CCC(C)(C)O3	-2.2	5.9%	0.8%	-20.6%
CCN1CCCC1CN (stereo unspecified)	6.6	.	.	.
O=C(Nc1ccccc1)Nc1cccc(C(F)(F)F)c1	1.1	-6.7%	-0.9%	17.1%[15.4 µM]
NC(=S)n1[nH]c(-c2ccc([N+](=O)[O-])cc2)c(N=Nc2ccccc2[N+](=O)[O-])c1=O	-4.8	-10.4%	0.2%	1.4%
Cc1nc2ccc(NC(=O)c3ccc(Br)o3)cc2s1	-91.8*	1.0%	-0.7%	-1.4%[15.4 µM]
CCn1c2ccccc2c2cc(/C=N/NC(=O)c3cc(O)cc(O)c3)ccc21	-83.0*	?	3.8%	-2.7%[15.4 µM]
CC(=O)c1ccc2c3c(cccc13)CC2	-6.6	-3.1%	0.9%	-54.0%
COc1cc(CC(=O)OCC(=O)Nc2cc([N+](=O)[O-])ccc2Cl)cc(OC)c1OC	-2.4	-14.5%	4.4%	-16.9%
COc1ccccc1NC(=O)CSc1nc2ccccc2c(=O)n1C	-22.0	35.5µM*	-1.5%	-23.8%
O=C(C=Cc1ccccc1O)c1ccccc1O	-66.2*	-7.6%	.	-33.6%
COc1cc(C(=O)OC(COCCC(C)C)CN2CCOCC2)cc(OC)c1OC (stereo unspecified)	-9.0	.	.	.
O=C(CCCSc1nc2ccccc2[nH]1)N1CCN(c2ccccc2)CC1	-1.7	-11.3%	-0.1%	2.6%
Cc1ccc(F)cc1NC(=O)N1CCN(c2ccnc3cc(Cl)ccc23)CC1	-10.5	35.5µM*	0.1%	-0.8%
Cc1nc2sccn2c(=O)c1CCN1CCC(=C(c2ccc(F)cc2)c2ccc(F)cc2)CC1	-66.8*	?	3.8%	.
CCCc1ccc2oc(C(=O)NCCc3cnn(C)c3)c(C)c2c1	?	-14.0%	2.8%	-4.3%
Cc1[nH]c(N=Nc2ccccc2)nc1N=Nc1ccccc1	-93.7*	-17.6%	0.2%	3.0%[15.4 µM]
O=Cc1cc(Cl)ccc1OCCN1CCC(Cc2ccccc2)CC1	-108.7*	0.3%	0.1%	-14.8%
SMILES	RXFP1 antag	gsp antag	RXFP1 agonist	gsp agonist
CC1=C(SCc2ccccc2)C(=O)c2ccccc2C1=O	?	-11.6%	.	11.2µM*
O=C(/C=C/c1ccccc1Cl)c1ccccc(=O)c1O	-79.1*	4.1%	5.4%	-57.8%
O=C(Nc1cc(Cl)ccc1Cl)C1(c2cccs2)CCOCC1	.	.	-0.7%	.
COc1ccc(-n2c(SCC(=O)Nc3cccc4ccccc34)nc(O)cc2=O)cc1	-65.6*	-25.7%	2.8%	3.5%[15.4 µM]
CC[C@@]1(O)C(=O)OCc2c1cc1n(c2=O)Cc2c-1nc1ccccc1c2/C=N/OC(C)(C)C	-18.2	.	.	.
Cn1nc(C(F)(F)F)c2cc(C(=O)Nc3ccc(F)c(Cl)c3)sc21	-75.9*	?	-1.4%	14.2%
COc1ccc(C2=NOC(Cn3nc(C(=O)NCc4ccc(C)cc4)cc3-c3ccccc3)C2)cc1 (stereo unspecified)	.	-23.6%	0.8%	12.8%
CO[C@@H]1[C@@H](OC2OC(C)C(OC3CC(C)(O)C(O)C(C)O3)C(N(C)C)C2O)[C@@H](CC=O)C[C@@H](C)[C@@H](OC2CCC(N(C)C)C(C)O2)/C=C/C=C/C[C@@H](C)OC(=O)C[C@H]1OC(C)=O (stereo partly specified)	-8.9	.	.	.
COc1ccc(CNC(=O)c2cc3c(=O)n4cccc(C)c4nc3n(CC3CCCO3)c2=N)cc1 (stereo unspecified)	10.5	5.3%	?	2.24µM*
Cc1ccc(-n2cc3c(-c4cccc(Br)c4)nnc(C)c3n2)cc1	-12.0	-21.3%	1.8%	?
Cc1ccc(-c2noc(CCC(=O)NCCCN3CCN(c4cccc(Cl)c4)CC3)n2)cc1	-64.0*	10.2%[15.4 µM]	1.2%	19.3%
Cc1c(N=Nc2c(-c3ccc([N+](=O)[O-])cc3)[nH]n(C(N)=S)c2=O)cccc1[N+](=O)[O-]	-24.3	8.91µM*	-1.7%	-15.9%
COc1cc(NC(=O)C(C)Oc2ccccc2)ccc1NC(=O)COc1ccccc1 (stereo unspecified)	-6.7	39.8µM*	-0.3%	-23.6%
Nc1ccc([N+](=O)[O-])c(C(F)(F)F)c1	15.9	.	.	.
Cn1c(=O)c2c(c3ccccc31)OC(C)(C)CC2	-12.3	+[activator]	5.5%	-13.8%[15.4 µM]
CN=c1scc(-c2ccccc2F)n1/N=C/c1ccc[nH]1	-4.7	0.0%	0.7%	?
CNC(=O)c1cc2ncc(C(F)(F)F)cc2s1	-82.4*	0.0%	4.7%	?
CC(Oc1ccc2c3c(c(=O)oc2c1)CCCC3)C(=O)NCC1CCC(C(=O)O)CC1 (stereo unspecified)	-13.4	-5.1%	2.7%	-17.4%
Cc1ccc(-n2c(C)nc3c(cnn3-c3ccccc3Cl)c2=O)cc1C	3.5	-0.5%	0.8%	10.5%
COc1ccccc1NC(=O)c1ccccc1NC(=O)c1ccccc1	-13.5	.	0.9%	.
O=C(c1ccc(N2CCCCC2)c([N+](=O)[O-])c1)N1CCN(c2ccccn2)CC1	0.1	-9.7%	0.3%	8.9%
Cc1ccc2oc(-c3cccc(N)c3)nc2c1	-7.2	.	8.1%	-2.3%[15.4 µM]
Cc1ccc(C(=O)c2cn(Cc3cccc(F)c3)c3nc(C)ccc3c2=O)cc1	.	.	9.1%	.
CC(C)[C@@H]1CC[C@@H](C)C[C@H]1OC(=O)C[n+]1cc(-c2ccc(Cl)cc2)n2c1CCCCC2	-73.9*	-6.6%	-0.5%	10.8%[15.4 µM]
COc1cc(NC(=O)c2ccccc2)c(OC)cc1Cl	-12.7	-30.7%	0.2%	12.1%
Cc1cccc(N2CCN(C(=O)c3c(C)oc4nc(C)nc(N5CCCC5)c34)CC2C)c1 (stereo unspecified)	4.2	.	-0.4%	.
CCOC(=O)C(=CNc1cc(C)ccc1C)C(=O)OCC	-9.4	35.5µM*	0.6%	0.1%
CCCCCC(O)(c1ccc(OC)cc1)C(CN1CCOCC1)c1ccccc1 (stereo unspecified)	-60.7*	-20.1%	4.1%	-7.2%
ON=C(c1ccccc1)c1ccc2c3c(cccc13)CC2	-105.6*	.	.	3.6%
